High-throughput results: PubChem, National Center for Advancing Translational Sciences (NCATS)
This is a sample that favours compounds with a hit; in the whole collection about 6.5% have one here.
HT1080NT lethal: kills 2HG-producing HT-1080-NT fibrosarcoma cells | HT-1080-NT fibrosarcoma viability, CellTiter-Glo ATP luminescence, 48 h | Potency, µM (top dose mostly 46.1 µM), for the others: at the top dose activity, negative = less viability, hits mostly cytotoxic | hit rate 1.6% among 360,000 | AID 686970;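 note: NT is the 2HG producing partner of a matched IDH1 knockdown line; potency is the fitted concentration of half-maximal effect; 0% = DMSO-treated cells and -100% = media-only wells without cells; nearly all actives have a fitted effect of over 55% in size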
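750 cells/well, RPMI + 5% FBS; 2 h settle, compound pin-transfer, 48 h at 37 degrees C. CellTiter-Glo 10 min RT, luminescence. Normalized to DMSO and media-only wells.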
HepG2 viability: kills HepG2 cells in TGF-b inhibitor counter-screen; HepG2 CAGA-GFP viability, ATP luminescence, 18 h; Potency, µM (series often up to 46.1 µM), for the others: at the top dose activity change, negative = cytotoxicity, most hits filed as cytotoxic; hit rate 0.76% among 410,000; note: potency is the fitted concentration of half-maximal effect
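CellTiter-Glo luminescence gave cytotoxicity after 18 hours at 37 degrees C. The cells were HepG2 CAGA-GFP in 1% FBS DMEM, stimulated with 500 pg/mL TGF-beta after compound addition. %Activity was normalised to no-cell wells (complete cell-killing) and DMSO (no toxicity), and curves were fitted and classified.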
TGFb SMAD3 inh: inhibitors of TGF-b signaling | HepG2 CAGA-GFP TGF-b/SMAD3 reporter, GFP fluorescence, 18 h; TGF-beta stimulated, 500 pg/mL final | Potency, µM (titrated, usually from 46.1 µM), inactives show top-dose activity, negative = inhibition, most hits filed as inhibitors | hit rate 1.2% among 410,000 | AID 588855; note: potency is the fitted concentration of half-maximal effect; % is set by controls: 0 for no effect and ±100 for the full control effect; nearly all actives have a fitted effect of over 65% in size
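Smad-responsive CAGA-GFP expression was quantified in HEPG2 cells exposed to compounds and 500 pg/mL final TGF-beta for 18 h at 37 degrees C; unstimulated wells defined full inhibition.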
Giardia kill: Giardia lamblia killing | hit rate 0.15% among 340,000 | activity change, % at 7.66 µM, hits read low | Giardia lamblia trophozoite viability; in the data active = activity change below about -80%; inconclusive = between about -30% and that limit;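 note: parasites exposed to compound for two days anaerobically before the ATP read; % is set by controls: 0 for no effect and ±100 for the full control effect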
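Luminescent ATP signal served as the viability read-out, measured 15-30 min after adding ATP detection reagent to trophozoites that had been incubated with compounds for 48 hrs at 37 deg C anaerobically at 100 cells/well.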
IL-1B inflam inh: inflammasome signaling inhibition, IL-1 beta readout. THP-1 LPS/ATP IL-1B secretion, AlphaLISA, 16 h; active compounds read low. hit rate 4.7% among 360,000. AID 743279. activity change, % at 57.5 µM; in the data active = activity change below about -50%; inconclusive = mostly about -30% to -49%; note: % is set by controls: 0 for no effect and ±100 for the full control effect
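THP-1 cells pretreated 1 hr with compounds (up to 57.5 uM final), then stimulated with LPS (250 ng/mL final) plus ATP (1.25 mM final); secreted IL-1B measured by AlphaLISA after 16 hr, decreased signal indicating inhibition.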
HT1080 IDH1KD tx: kills HT-1080 cells with IDH1 knockdown; HT-1080 IDH1 knockdown viability, ATP luminescence, 48 h; hit rate 2% among 360,000; Potency, µM (highest dose often 46.1 µM), for the others: top-dose activity, negative = toxicity, usual class: cytotoxic; AID 686971;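 note: potency is the fitted concentration of half-maximal effect; 0% = DMSO wells and -100% = cell-free medium wells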
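Cytotoxicity counter-line: IDH1KD HT-1080, 48 h, CellTiter-Glo. Curves classed by r2, magnitude and activity.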
The depositor's hits bear a star; u = inconclusive; x = not tested or not shown; ! = a repeat was not active. Unless noted, calls come from the whole dose curve; as a rule, active = well fitted curve in the direction sought with a large enough effect; inconclusive = small, poorly fitted or top-dose-only effect, or another doubt; inactive = no such curve, though single readings can be large; an effect the other way counts as inactive or inconclusive.

SMILES	HT1080NT lethal	HepG2 viability	TGFb SMAD3 inh	Giardia kill	IL-1B inflam inh	HT1080 IDH1KD tx
Cc1cc(-c2csc(NC(=O)c3cc4ccccc4o3)n2)c(C)n1C	8.5%	4.9%	-6.7%	13.4	-7.2	-3.0%
CCOc1ccc(N(C(=O)/C=C/C(=O)Nc2cc(C)on2)C(C(=O)NC2CCCC2)c2ccccc2C)cc1 (stereo unspecified)	7.3%	-4.5%	18.5%	-3.5	-24.3	5.3%
C/C=C/c1ccc(OCCOc2cccc3cccnc23)c(OC)c1	-18.0%	-4.4%	0.0%	-9.4	-62.0*	-16.8%
COCCNCC(=O)Nc1ccc(C)c(S(=O)(=O)N2CCCCC2)c1	-4.8%	1.3%	-9.4%	9.4	14.2	5.0%
CNCCC=C1c2ccccc2C=Cc2ccccc21	20.6µM*	-25.0%	-1.5%	-3.3	-51.2*	14.6µM*
O=C(O)c1cccc(NC(=S)NC(NC(=O)c2cccc([N+](=O)[O-])c2)C(Cl)(Cl)Cl)c1 (stereo unspecified)	7.0%	33.6%	2.1%	-15.3	8.0	6.9%
Clc1ccc2c(c1)-c1nnc(Br)n1-c1ccccc1S2	-27.3%	-15.5%	15.6%	2.2	-55.1*	-20.3%
CC(=O)OCC(=O)C1(O)CCC2C3CCC4=CC(=O)CCC4(C)C3C(O)CC21C (stereo unspecified)	u	4.4%	5.0%	17.8	u	u
O=C(CCl)N(CCCNC(=O)C(F)(F)F)c1ccc([N+](=O)[O-])cc1	20.6µM*	15.8µM*	u	-2.0	-100.5*	7.31µM*
CC(C)Oc1cc(NC(=O)CS(=O)CC(=O)N(C)C)c(Cl)cc1Cl (stereo unspecified)	7.8%	-5.9%	-2.8%	-0.3	-10.9	7.6%
Cc1ccc(S(C)(=O)=NS(=O)(=O)c2cccc3nsnc23)cc1 (stereo unspecified)	-0.1%	-2.4%	-0.3%	-2.2	-53.2*	3.9%
CCOc1ccc(C2c3[nH]c4ccccc4c3CCN2C(=O)CSCc2ccc(F)cc2)cc1 (stereo unspecified)	x	-8.1%	-23.7%	x	x	x
Cc1ccc(OCC(=O)N/N=C\c2c(C)[nH]n(-c3ccccc3)c2=O)c([N+](=O)[O-])c1	-15.9%	-7.3%	u	0.0	127.0	-23.0%
O=C(NCc1ccc(F)cc1Cl)c1ccc(CSCc2ccccc2Cl)o1	x	-32.3%	12.6µM*	x	x	x
Cc1ccccc1NC(=O)OCc1cccnc1Oc1ccc(Cl)cc1	-17.9%	0.2%	12.8%	-19.1	-79.4*	u
Oc1ccc(-c2nc3ccccc3nc2-c2ccccc2)cc1	-24.3%	-24.9%	-1.0%	-3.7	-64.7*	-25.9%
COc1ccc(N(CC(O)Cn2c3ccccc3c3ccccc32)S(=O)(=O)c2ccccc2)cc1 (stereo unspecified)	-25.1%	-33.9%	u	1.7	-23.1	u
CC1(Cc2ccccc2OC(F)(F)F)C(=O)Nc2cc(-c3ccccc3Cl)ccc21 (stereo unspecified)	u	-96.8%	u	x	-14.9	u
COc1cccc(Nc2nc(NCCO)c3ccccc3n2)c1	u	-36.4%	12.6µM*	15.7	x	u
CC(=O)NS(=O)(=O)c1ccc(N2C(=O)c3ccccc3C2=O)cc1	8.3%	-0.1%	-0.6%	4.0	4.3	7.5%
COC(=O)[C@]12CCCCC=C1N(CCc1ccc(OC)c(OC)c1)C(=O)[C@H](CC(=O)NCc1ccccc1)C2	7.8%	x	x	x	1.5	3.8%
CCN(CC)S(=O)(=O)c1ccc(N2CCc3ccccc3C2)nc1	u	-24.0%	-13.2%	36.8	-101.2*	u
COc1ccc(CCn2c(=N)c(C(=O)N3CCN(C)CC3)cc3c(=O)n4ccccc4nc32)cc1	-2.2%	-49.5%	7.3%	-1.2	-53.8*	-0.3%
O=C1c2ccccc2-c2onc3ccc(NCCCn4ccnc4)c1c23	u	-54.6%	u	2.2	-97.4*	u
Cc1cc(-c2nc3ncccc3o2)ccc1NC(=O)c1ccccc1Br	x	3.6%	1.1%	x	x	x
CCCCN(CC)CCNC(=O)c1cc2c(=O)n(CC)c3ccccc3c2s1	-8.0%	12.6µM*!	10.4%	55.9	u	3.5%
Cc1onc(-c2c(Cl)cccc2Cl)c1-c1nnc(-c2ccc(Cl)cc2)o1	-20.7%	10.3%	-0.6%	-13.6	-1.2	-28.5%
